Results reported in PubChem BioAssay (NCATS).
Results filed as inconclusive are left out. Unmarked numbers belong to inactive results. Calls of active or inactive are those of the source. Calls come from the whole dose curve; as a rule, active = well fitted cell-killing curve with a large enough effect; inconclusive = small, poorly fitted or top-dose-only effect; inactive = flat fitted curve, though single readings scatter.

Test: NCATS anti-infectives library activity on HEK293 viability as a counter-qHTS vs the C. elegans viability qHTS (AID 1745854)
Conditions: HEK293 viability counter-screen; series mostly up to 41.8 µM; activity change, negative = cytotoxicity: at the top concentration
Excerpt: Assay Development and Screening Technology Laboratory (ADST)
National Center for Advancing Translational Sciences (NCATS), Rockville, MD
National Institute of Health (NIH), Bethesda, Maryland
Caenorhabditis elegans has helped elucidate the evolutionarily conserved genetics underlying pathways and cellular processes implicated in human disease and may be ideally positioned to reveal novel pharmacological properties of exiting drugs. The organism's short life cycle and microscopic size is applicable to the technical requirements of high-throughput screening. Here a quantitative high-throughput screening (qHTS)-based forward chemical biology platform has been developed using C. elegans. 384-well microtiter plate laser scanning cytometry was used in the rapid detection and quantification of the fluorescent protein-encoded phenotype to score worm viability. In a proof-of-concept study, the pharmacological qHTS profile obtained from a library of 643 anti-infective compounds.
1. Inglese, J., Auld, D. S., Jadhav, A., Johnson, R. L., Simeonov, A., Yasgar, A., Zheng, W., and Austin, C. P. (2006) Quantitative high-throughput screening: A titration-based approach that efficiently identifies biological activities in large chemical libraries, P Natl Acad Sci USA 103, 11473-11478.
2. Auld, D. S., Johnson, R. L., Zhang, Y. Q., Veith, H., Jadhav, A., Yasgar, A., Simeonov, A., Zheng, W., Martinez, E. D., Westwick, J. K., Austin, C. P., and Inglese, J. (2006) Fluorescent protein-based cellular assays analyzed by laser-scanning microplate cytometry in 1536-well plate format, Method Enzymol 414, 566-589.
3. Zuck, P., Lao, Z., Skwish, S., Glickman, J. F., Yang, K., Burbaum, J., and Inglese, J. (1999) Ligand-receptor binding measured by laser-scanning imaging, Proc Natl Acad Sci U S A 96, 11122-11127.
PROTOCOL TABLE (as described by Inglese J, Shamu CE and Guy RK. 2007)
SEQUENCE No. (e.g., 1, 2, 3, etc.); […] (e.g., C. elegans, Compounds, Incubation, Read, etc.); VALUE and DESCRIPTION.
1. Compounds. Library compounds and digitonin control added at 25 nL per well to 7 assay ready 1536-well Greiner white/solid bottom high base, TC plates and two DMSO control plates, transferred by Echo acoustic dispenser.
2. Cells. Seed 1500 HEK293 per well in 6 uL into assay ready Greiner 1536-well plates.
3. Incubation. Incubate plated cells with compounds at 37C in 5% CO2, 95% RH for 24 hr.
4. Reagent. Add 4 uL of CellTiter-Glo reagent from Promega per well of Greiner 1536-well plates with BioRAPTR FRD.
5. Incubation. Incubate treated cells at room temperature for 10 min., protect from light.
6. Detector. CellTiter-Glo luminescence measured using CCD-based camera (Viewlux) with settings as follows: Exposure, 1 sec; Gain, High; Speed, Slow; Binning, 2X.
NOTES (numbers refer to Sequence numbers above; values are from representative experiments)
1. NIH Anti-Infectives library pre-dispensed into 7 assay ready 1536-well Greiner white/solid bottom high base, TC plates with Echo 555 acoustic dispenser. Most compounds dispensed at 10 mM high concentration and plated in 7-pt 1:5 inter-plate titration at 25 nl / well for a final assay concentration range of 41.7 uM - 2.7 nM. Two 1536-well Greiner assay plates of DMSO plated as screening controls to be read at the beginning and the end of the screen. Controls included DMSO vehicle control added at 25 nl/well to each well of column 1 and […] (83.3 uM final assay concentration), and Digitonin titrated 1:2 at 25 nl/ well to column 4 in duplicate for a final assay concentration range of 83.3 uM - 2.5 nM.
2. HEK293 cells grown for 48 hr in one T175 culture flask in DMEM high glucose media supplemented with 10% FBS and 1% Pen/Strep antibiotic. Cells trypsinized and diluted in 10 ml supplemented media, strained through 40 µm cell strainer, and diluted to a total volume of 40 ml with supplemented media. […]
% is set by controls: 0 for no effect and ±100 for the full control effect; potency is the fitted concentration of half-maximal effect.

Row | Compound | Potency | activity change, negative = cytotoxicity
1 | O=C(c1ccccc1)c1ccc2nc(NC(=O)c3csc(C4CCN(c5ncnc6ccsc56)CC4)n3)[nH]c2c1 | 10 µM (active) | 
2 | COc1c2c(cc3c1-c1c(cc4c(c1OC)OCO4)CC(C)C(C)C3)OCO2 (centres undefined) |  | 1.98% [at 29.2 µM]
3 | CCOCc1nc2c(N)nc3ccccc3c2n1CC(C)(C)O |  | -6.84%
4 | Cc1cc(OCc2nnc(SC3CCCC3)n2-c2cccnc2)ccc1-c1ccc(S(C)(=O)=O)cc1 | 11.2 µM (active) | 
5 | CCOc1cc2ncc(C#N)c(Nc3ccc(F)c(Cl)c3)c2cc1NC(=O)/C=C/CN(C)C |  | -7.62%
6 | Cc1cc(N2CCN([C@@H]3CN[C@H](C(=O)N4CCSC4)C3)CC2)n(-c2ccccc2)n1 |  | 0.71%
7 | Nc1ncnc2c([C@@H]3N[C@H](CO)[C@@H](O)[C@H]3O)c[nH]c12 |  | -12.1%
8 | CCCCc1nc2cc(/C=C/C(=O)NO)ccc2n1CCN(CC)CC |  | 1.39%
9 | O=C(COc1cccc2c(=O)[nH]ccc12)c1ccccc1 |  | 4.51%
10 | CN[C@H](CC(C)C)C(=O)N[C@H]1C(=O)N[C@@H](CC(N)=O)C(=O)N[C@H]2C(=O)N[C@H]3C(=O)N[C@H](C(=O)N[C@H](C(=O)O)c4cc(O)cc(O)c4-c4cc3ccc4O)[C@H](O[C@H]3C[C@](C)(N)[C@@H](O)[C@H](C)O3)c3ccc(c(Cl)c3)Oc3cc2cc(c3O[C@@H]2O[C@H](CO)[C@@H](O)[C@H](O)[C@H]2O[C@H]2C[C@](C)(NCc3ccc(-c4ccc(Cl)cc4)cc3)[C@@H](O)[C@H](C)O2)Oc2ccc(cc2Cl)[C@H]1O |  | -19.9%
11 | CN1CCc2nc(C(=O)N[C@@H]3C[C@@H](C(=O)N(C)C)CC[C@@H]3NC(=O)C(=O)Nc3ccc(Cl)cn3)sc2C1 |  | -1.41%
12 | COC(=O)[C@@]1(c2ccc(C)cc2)C[C@H]1CN1CCC(O)(c2ccccc2)CC1 |  | -9.71%
13 | O=C(/C=C/c1cccc(S(=O)(=O)Nc2ccccc2)c1)NO |  | 8.85%
14 | Cc1cc(C)cc(C(=O)NOCCCCCC(=O)NO)c1 |  | 12.2%
15 | CCNCc1nc2c(N)nc3ccccc3c2n1CC(C)(C)O |  | -18.3%
16 | O=C(N/N=C/c1ccc(O)c(O)c1)c1cc2ccccc2cc1O |  | -18.2%
17 | CCN(CC)Cc1ccc(C(=O)N(CCc2ccccc2OC)[C@@H]2CCNC2)cc1 |  | -32.1%
18 | CC(C)C(NC(=O)c1ccc2ccccc2n1)C(=O)NC(CC(=O)O)C(=O)COc1c(F)cccc1F (centres undefined) |  | 11.8%
19 | CC(C)c1cc(C(=O)N2CC[C@@H](NC(=O)C3CC3)C2)n[nH]1 |  | -5.1%
20 | C[C@H](NC(=O)CCc1nc2ccccc2c(=O)[nH]1)c1ccccc1 |  | 8.17%
21 | CCO[C@@H]1OC(=O)C[C@@H]1NC(=O)[C@@H]1CCCN1C(=O)[C@@H](NC(=O)c1ccc(N)c(Cl)c1)C(C)(C)C |  | -0.0804%
22 | COc1ccc(C(=O)C2CCN(CC(=O)N(Cc3nc4c(c(=O)[nH]3)COCC4)CC3CC3)CC2)cc1 |  | 4.86%
23 | [N-]=[N+]=N[C@]1(CO)O[C@@H](n2ccc(=O)[nH]c2=O)[C@@H](O)[C@@H]1O |  | 4.56%
24 | CC(C)c1cc(C(=O)N2CC[C@H](NC(=O)C3CC3)C2)n[nH]1 |  | 1.84%
25 | C[C@@]1(O)[C@H](O)[C@@H](CO)O[C@H]1n1ccc(N)nc1=O |  | 13.6% [at 83.3 µM]
26 | CC(C)C[C@H](CC(=O)NO)C(=O)N[C@@H](Cc1ccc2ccccc2c1)C(=O)N[C@@H](C)C(=O)NCCN |  | 18.5%
27 | Cc1ccc(NC(=O)C(=O)NC2CC(C)(C)NC(C)(C)C2)cc1 |  | -2.55%
28 | CS(=O)(=O)c1ccc(-c2nnc(/C=C/c3nnc(-c4ccc(C#N)cc4)o3)n2-c2ccccc2Cl)nc1 |  | -16.7%
29 | N#C[C@@H]1CCCN1C(=O)CNC12CC3CC(CC(O)(C3)C1)C2 |  | -13.7%
